# Source: PubChem (several laboratories)
# Most compounds without a hit are left out; they make up all but 3.7% or so of the library.
# PfHsp90 yeast 2: inhibits growth of yeast expressing Plasmodium falciparum Hsp90; AID 504621; inhibition, % at 9.4 µM; actives 0.32% (n = 310,000); S. cerevisiae expressing PfHsp90, BacTiter-Glo ATP, 48 h; yeast lacking PDR1 and PDR3 efflux regulators;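 active = every replicate shows inhibition above about 80%, whatever the replicate mean, limit read from the data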;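 also: 0% = DMSO neutral controls and 100% = 20 µM radicicol positive controls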
# tim23-1 inh: inhibits growth of tim23-1 mutant yeast. S. cerevisiae tim23-1 growth, BacTiter-Glo luminescence, 24 h. inhibition, % at 20 µM. actives 1.3% (n = 330,000). AID 463212;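 active = growth inhibition of the mutant yeast at or above 50%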;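 also: temperature-sensitive mutant grown at 25 °C; plate controls were DMSO-treated mutant yeast for no effect and medium wells lacking yeast for full effect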
# tim10-1 inh: tim10-1 yeast growth inhibition. S. cerevisiae tim10-1 ts strain growth, BacTiter-Glo, 24 h. inhibition, % at 20 µM. actives 2.2% (n = 330,000). AID 463190;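 active = inhibition of at least 40%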;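 also: mutant grown at 25 °C; 0% = DMSO wells with yeast and 100% = wells holding no yeast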
# TIM10 inh: growth inhibitors of TIM10 yeast strain; inhibition, % at 10 µM; actives 1.4% (n = 330,000); S. cerevisiae TIM10 strain growth, BacTiter-Glo luminescence, 24 h;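 active = inhibition of 40% or more at the single tested concentration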;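 also: wild-type TIM10 isogenic control strain grown at permissive 25 °C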
# NALP3 yeast inh: NALP3 inhibition in yeast; Yeast reconstituted NLRP3/ASC/caspase-1, beta-gal luminescence, 24 h; inhibition, % at 10 µM; actives 0.39% (n = 330,000);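 active = inhibition of 50% or more; inactive = inhibition below 50%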;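 also: plate controls were induced DMSO wells for no effect and uninduced yeast grown without galactose for full effect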
# NALP3 yeast conf: confirmation of NALP3 inhibitors in yeast | actives 81% (n = 1,300) | yeast expressing human NALP3, luminescence | inhibition, % at 10 µM | shares compounds with NALP3 yeast inh | AID 435006; in the data active = inhibition above about 48%
# Casp1-ASC yeast: caspase-1-ASC yeast counter-screen hit; shares compounds with NALP3 yeast inh; yeast expressing Caspase-1-ASC, luminescence counter screen; inhibition, % at 10 µM; actives 66% (n = 1,000)
# NALP3 retest: retest-confirmed inhibitor of NALP3 in yeast; actives 53% (n = 1,000); shares compounds with NALP3 yeast inh; inhibition, % at 10 µM; yeast expressing human NALP3, luminescence read-out
# The depositor's hits bear a star; nt = no result shown. Rule as the data show it, unless noted: active = inhibition above about 50%; inactive = the rest.
SMILES,PfHsp90 yeast 2,tim23-1 inh,tim10-1 inh,TIM10 inh,NALP3 yeast inh,NALP3 yeast conf,Casp1-ASC yeast,NALP3 retest
Brc1ccc(-c2csc(NC3=NCCCCC3)n2)cc1,7,24,7,17,58*,55*,50,41
Cc1noc(C)c1C(=O)Nc1nc2ccc(F)cc2s1,57,39,27,14,65*,50*,62*,54*
CCOc1ccc(-n2c(-c3ccccc3)c[nH]c2=S)cc1,-26,-1,7,17,59*,58*,22,25
CCNCCNC(=O)c1c(O)c2cccc3c2n(c1=O)CCC3,8,26,-6,20,53*,74*,41,44
O=C(NCCC1=CCCCC1)c1ccc([N+](=O)[O-])cc1,18,9,11,8,58*,22,nt,nt
COc1ccc(-c2csc(NC(=O)CC(C)C)n2)cc1,5,6,10,39,9,nt,nt,nt
COc1ccc(C(=O)OCn2nnc3ccccc3c2=O)cc1OC,2,-14,-23,-4,30,nt,nt,nt
O=C(O)c1ccc(COc2ccc(/C=N/NC(=O)c3cccs3)cc2)cc1,-3,16,11,2,10,nt,nt,nt
N#Cc1ccc(-c2csc(NNC(=O)c3ccc(Br)cc3)n2)cc1,-6,9,-6,2,51*,51*,38,36
CCC(=O)Oc1oc(-c2ccccc2)nc1C=Nc1ccc(C)cc1,1,46,19,32,10,nt,nt,nt
CCCC(=O)NC(=S)Nc1cccc(C(C)=O)c1,7,15,26,11,21,nt,nt,nt
Cc1cccc(N(C)c2ccc3cc(S(=O)(=O)N4CCCC4)ccc3n2)c1,21,27,2,-7,68*,79*,75*,58*
CCc1ccc(N=Nc2ccc(O)c3[nH]cnc23)cc1,-16,37,29,25,51*,43,24,34
O=Cc1c[nH]c2ccc(OCc3ccccc3)cc12,-1,13,3,16,-4,nt,nt,nt
CCCNC(=O)c1cc2c3ccccc3n(C)c2s1,31,44,36,31,51*,50*,35,25
CC1CCC2C(=O)N(c3ccccc3OC(=O)c3ccccc3)C(=O)C2C1 (stereo not given),nt,35,28,10,-10,nt,nt,nt
COc1cc(C2C(=O)c3ccccc3C2=O)ccc1O,-23,40,32,16,66*,68*,66*,46
COc1ccc(CCNS(=O)(=O)c2c(C)nc3scc(C)n3c2=O)cc1OC,-12,8,5,-15,1,nt,nt,nt
CNS(=O)(=O)c1cccc(C(=O)Nc2cccc(Cl)c2)c1,14,3,16,-14,5,nt,nt,nt
COc1ccc(/C=N/n2c(N)nc3ccccc32)cc1OC,3,-1,-7,-4,17,nt,nt,nt
Cc1cc2ccccn2c1C(=O)c1ccccc1F,22,21,-12,-2,51*,61*,49,41
CC(C)N(Cc1ccccc1)S(=O)(=O)c1ccc(F)cc1,24,9,7,35,51*,56*,29,31
Cc1[nH]n(-c2ccc([N+](=O)[O-])cc2)c(=O)c1C=NCC1CCCO1 (stereo not given),5,9,15,10,5,nt,nt,nt
CCOC(=O)N1C(=O)[C@](CC)(c2ccccc2)N1C(=O)OCC,28,17,2,15,3,nt,nt,nt
Cc1ccc(S(=O)(=O)NCC(c2ccc3c(c2)OCO3)N2CCN(c3ccccc3)CC2)cc1 (stereo not given),nt,8,4,11,21,nt,nt,nt
O=C(Nc1ccc2c(c1)OCCO2)c1cc2ccccc2o1,-9,30,2,30,53*,69*,63*,73*
O=C(Cn1cnc2ccccc2c1=O)c1ccc2ccccc2c1,16,-5,-1,8,37,nt,nt,nt
CCOc1cc(/C=N\NC(=O)c2ccc(NC(=O)CC)cc2)ccc1OC(=O)c1ccccc1,-29,-3,2,19,11,nt,nt,nt
Cc1c(C(=O)NCC2COc3ccccc3O2)oc2ccc(S(=O)(=O)N3CC(C)CC(C)C3)cc12 (stereo not given),-4,16,0,-7,23,nt,nt,nt
